PubChem BioAssay AID434959 (Broad Institute, 2010)
Among all 30,000 compounds or so, about 110 (0.37%) were called active.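 The calls were made as follows: active = delta delta Cp rounded down to an integer at or above 3, about 3 SD of DMSO wells; inactive = the rest.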 Only a selection was taken, and actives are over-represented in it overall.

Experiment: inhibitors of YB-1 gene expression, primary screen, cell-based, fluorescence (AID 434959);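 also: higher means less YB-1 transcript or more CDIP transcript relative to DMSO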
Settings: U2OS, qRT-PCR YB-1 vs CDIP delta delta Cp, 16 h; active compounds read high; zero = DMSO, each unit about twofold

Question: With `COc1ccc(S(=O)(=O)Nc2ccc3c(c2)C(=O)N([C@H](C)CO)C[C@@H](C)[C@@H](CN(C)CC2CCCCC2)O3)cc1` as the compound, how does the delta Cp (YB-1 minus CDIP) read?
Answer: 0.268 (inactive)

Question: With `C[C@@H]1CN([C@H](C)CO)C(=O)Cc2cc(NS(=O)(=O)c3cccs3)ccc2O[C@H]1CN(C)C(=O)Nc1ccc2c(c1)OCO2` as the compound, how does the delta Cp (YB-1 minus CDIP) read?
Answer: 0.417 (inactive)

Question: Which delta Cp (YB-1 minus CDIP) does the source give for `COc1ccc(NC(=O)N(C)C[C@@H]2Oc3ccc(NS(=O)(=O)c4ccc(OC)cc4)cc3CC(=O)N([C@H](C)CO)C[C@H]2C)cc1` here?
Answer: -0.353 (inactive)

Question: For `C[C@@H]1CN([C@H](C)CO)C(=O)c2cc(NS(=O)(=O)c3ccccc3)ccc2O[C@H]1CN(C)S(=O)(=O)c1cccs1`, which delta Cp (YB-1 minus CDIP) is on record?
Answer: 0.37 (inactive)

Question: Which delta Cp (YB-1 minus CDIP) does the source give for `C[C@H](CO)N1C[C@H](C)[C@@H](CN(C)Cc2ccc(Cl)c(Cl)c2)Oc2c(NC(=O)C3CCCCC3)cccc2C1=O` here?
Answer: -0.923 (inactive)

Question: With `O=C(CCCCCCC(=O)Nc1ccccc1O)N/N=C/c1ccc2c(c1)Cc1ccccc1-2` as the compound, how does the delta Cp (YB-1 minus CDIP) read?
Answer: 0.456 (inactive)

Question: For `C[C@H]1CN([C@@H](C)CO)C(=O)CCCn2cc(nn2)CO[C@@H]1CN(C)S(=O)(=O)c1ccc(-n2cccn2)cc1`, which delta Cp (YB-1 minus CDIP) is on record?
Answer: -0.848 (inactive)

Question: Which delta Cp (YB-1 minus CDIP) does the source give for `COc1ccc2nc3c(nc2c1)C(=O)c1ccccc1C3=O` here?
Answer: 0.188 (inactive)

Question: With `CNC[C@@H]1Oc2ncc(-c3ccc(F)cc3)cc2C(=O)N([C@H](C)CO)C[C@@H]1C` as the compound, how does the delta Cp (YB-1 minus CDIP) read?
Answer: -0.148 (inactive)

Question: With `Cc1ncc(CO)c(/C=N/NC(=O)c2ccc(C(=O)NO)cc2)c1O` as the compound, how does the delta Cp (YB-1 minus CDIP) read?
Answer: 0.181 (inactive)

Question: For `C=C(CC/C=C(\C)C(=O)O)C1(O)CC=C(C)CC1` (stereo not given), which delta Cp (YB-1 minus CDIP) is on record?
Answer: -0.182 (inactive)

Question: For `C[C@@H]1CN([C@@H](C)CO)C(=O)c2cc(NC(=O)Cc3ccccc3)ccc2O[C@@H]1CN(C)S(=O)(=O)c1ccccc1`, which delta Cp (YB-1 minus CDIP) is on record?
Answer: 0.109 (inactive)

Question: Which delta Cp (YB-1 minus CDIP) does the source give for `C[C@@H]1CN([C@@H](C)CO)C(=O)c2cc(NC(=O)c3ccncc3)ccc2O[C@H]1CN(C)S(=O)(=O)c1ccc(Cl)cc1` here?
Answer: -0.0147 (inactive)

Question: With `C[C@@H]1CN([C@H](C)CO)C(=O)Cc2cc(NS(=O)(=O)c3ccc(F)cc3)ccc2O[C@@H]1CN(C)S(=O)(=O)c1ccc(F)cc1` as the compound, how does the delta Cp (YB-1 minus CDIP) read?
Answer: -0.0534 (inactive)

Question: Which delta Cp (YB-1 minus CDIP) does the source give for `CNC[C@H]1Oc2ccc(NS(=O)(=O)c3ccc(F)cc3)cc2C(=O)N([C@@H](C)CO)C[C@@H]1C` here?
Answer: -0.0588 (inactive)

Question: Which delta Cp (YB-1 minus CDIP) does the source give for `COCCOC(=O)N1C(=O)[C@@]2(c3cc(C#CCC(C(=O)OC)C(=O)OC)ccc31)[C@H](c1ccc(OCCO)cc1)N1[C@H](c3ccccc3)[C@H](c3ccccc3)OC(=O)[C@H]1[C@@H]2C(N)=O` here?
Answer: -0.585 (inactive)

Question: Which delta Cp (YB-1 minus CDIP) does the source give for `Cc1ccc(S(=O)(=O)Nc2cccc3c2O[C@@H](CN(C)S(=O)(=O)c2cccs2)[C@@H](C)CN([C@@H](C)CO)C3=O)cc1` here?
Answer: -0.365 (inactive)

Question: For `Cc1noc(C)c1S(=O)(=O)N(C)C[C@H]1OCc2cn(nn2)CCCC(=O)N([C@H](C)CO)C[C@H]1C`, which delta Cp (YB-1 minus CDIP) is on record?
Answer: 0.0461 (inactive)

Question: For `Cc1noc(C)c1NC(=O)Nc1ccc2c(c1)C(=O)N([C@H](C)CO)C[C@H](C)[C@H](CN(C)Cc1ccncc1)OCCCC[C@@H](C)O2`, which delta Cp (YB-1 minus CDIP) is on record?
Answer: -0.384 (inactive)

Question: For `CCc1c(C)n([O-])c2c([n+]1=O)CCCCC2`, which delta Cp (YB-1 minus CDIP) is on record?
Answer: 6.44 (active)

Question: For `C[C@@H]1CCCCO[C@H](CN(C)C(=O)Nc2cccc3ccccc23)[C@@H](C)CN([C@H](C)CO)C(=O)c2cc(NC(=O)Nc3ccc4c(c3)OCO4)ccc2O1`, which delta Cp (YB-1 minus CDIP) is on record?
Answer: 0.427 (inactive)

Question: Which delta Cp (YB-1 minus CDIP) does the source give for `COc1cc(/C=N\NC(=O)CCCCCCC(=O)NO)c(Br)cc1O` here?
Answer: -0.218 (inactive)

Question: For `CC(C)(C)c1ccc(-c2[nH]nc(NC(=O)c3ccccc3Cl)c2Br)cc1`, which delta Cp (YB-1 minus CDIP) is on record?
Answer: 0.0133 (inactive)

Question: With `C[C@H]1CN([C@@H](C)CO)C(=O)CCCn2cc(nn2)CO[C@H]1CN(C)C(=O)Nc1ccc(F)cc1` as the compound, how does the delta Cp (YB-1 minus CDIP) read?
Answer: -0.241 (inactive)

Question: With `CC(C)CSc1nnc(CSCc2nc(-c3ccc(Cl)cc3)cs2)n1C` as the compound, how does the delta Cp (YB-1 minus CDIP) read?
Answer: 0.176 (inactive)

Question: For `Cc1noc(C)c1S(=O)(=O)Nc1ccc2c(c1)CC(=O)N([C@@H](C)CO)C[C@H](C)[C@H](CN(C)S(=O)(=O)c1ccc(Cl)cc1)O2`, which delta Cp (YB-1 minus CDIP) is on record?
Answer: 0.105 (inactive)

Question: For `C[C@H]1CN([C@@H](C)CO)C(=O)Cc2cc(N(C)C)ccc2O[C@@H]1CN(C)Cc1ccc(-c2ccccc2)cc1`, which delta Cp (YB-1 minus CDIP) is on record?
Answer: 0.0659 (inactive)

Question: Which delta Cp (YB-1 minus CDIP) does the source give for `COc1ccc2c(c1)C(=O)CC(c1ccccc1)O2` (stereo not given) here?
Answer: -0.382 (inactive)

Question: With `Cc1ccc(C(=O)c2coc3ccc(O)c(CN(C)C)c23)cc1` as the compound, how does the delta Cp (YB-1 minus CDIP) read?
Answer: 0.308 (inactive)

Question: Which delta Cp (YB-1 minus CDIP) does the source give for `COc1ccc(NC(=O)N(C)C[C@H]2Oc3ccc(NC(=O)Nc4ccc5c(c4)OCO5)cc3C(=O)N([C@H](C)CO)C[C@H]2C)cc1` here?
Answer: 0.191 (inactive)

Question: For `O=C(/C=C/c1ccccc1)c1ccc(O[C@@H]2O[C@H](CO)[C@@H](O)[C@H](O)[C@H]2O)cc1O`, which delta Cp (YB-1 minus CDIP) is on record?
Answer: 0.0338 (inactive)

Question: With `COc1ccc(C#Cc2ccc3c(c2)[C@]2(C(=O)N3)[C@H](C(=O)N3CCc4cc(OC)c(OC)cc4C3)[C@H]3C(=O)O[C@H](c4ccccc4)[C@H](c4ccccc4)N3[C@@H]2c2ccc(O)cc2)cc1` as the compound, how does the delta Cp (YB-1 minus CDIP) read?
Answer: 0.269 (inactive)

Question: For `COC(=O)CCCCCCC(=O)N/N=C/c1ccc(O)c(O)c1O`, which delta Cp (YB-1 minus CDIP) is on record?
Answer: -0.105 (inactive)

Question: For `Cc1noc(C)c1S(=O)(=O)Nc1ccc2c(c1)C(=O)N([C@@H](C)CO)C[C@H](C)[C@H](CN(C)Cc1ccc(C(=O)Nc3ccccc3N)cc1)O2`, which delta Cp (YB-1 minus CDIP) is on record?
Answer: -0.223 (inactive)

Question: For `COC(=O)CCCCCCC(=O)N/N=C/c1ccc(C(=O)O)cc1`, which delta Cp (YB-1 minus CDIP) is on record?
Answer: -0.219 (inactive)

Question: For `Cc1noc(C)c1NC(=O)Nc1ccc2c(c1)C(=O)N([C@@H](C)CO)C[C@@H](C)[C@H](CN(C)C(=O)NC(C)C)O2`, which delta Cp (YB-1 minus CDIP) is on record?
Answer: -0.101 (inactive)

Question: With `C[C@H](CO)N1C[C@H](C)[C@H](CN(C)Cc2ccc(-c3ccccc3)cc2)Oc2ccc(NC(=O)Nc3ccc(F)cc3)cc2CC1=O` as the compound, how does the delta Cp (YB-1 minus CDIP) read?
Answer: -0.469 (inactive)

Question: With `C[C@H]1CN([C@@H](C)CO)C(=O)Cc2cc(NC(=O)C3CC3)ccc2O[C@H]1CN(C)S(=O)(=O)c1ccc(Cl)cc1` as the compound, how does the delta Cp (YB-1 minus CDIP) read?
Answer: 0.415 (inactive)

Question: With `C[C@@H]1CN([C@@H](C)CO)C(=O)Cc2cc(NC(=O)C3CCCCC3)ccc2O[C@@H]1CN(C)CC1CCCCC1` as the compound, how does the delta Cp (YB-1 minus CDIP) read?
Answer: 0.332 (inactive)

Question: With `C[C@@H]1CN([C@@H](C)CO)C(=O)c2cccc(NC(=O)Nc3cccc4ccccc34)c2O[C@@H]1CN(C)CC1CC1` as the compound, how does the delta Cp (YB-1 minus CDIP) read?
Answer: 0.192 (inactive)
